Laboratory results taken from PubChem BioAssay (NCATS).
Results filed as inconclusive are left out. Values without a mark were called inactive. Active and inactive are the calls of the source. The call rests on the fitted dose curve; in most records, active means well fitted cell-killing curve with a large enough effect; inconclusive means small, poorly fitted or top-dose-only effect, or effect the other way; inactive means no such curve, though single readings can be large or run the other way.

Experiment: Viability qHTS for spleen associated tyrosine kinase inhibitor (SYKi) naive MV4-11 cells (AID 1963823); further: nearly all actives have a fitted effect of over 40% in size
Conditions: MV4-11 AML viability, CellTiter-Glo luminescence, 72 h; series mostly up to 45 µM; viability (% of control): at the top concentration
Summary of the method: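 Compounds were dispensed acoustically onto plates, MV4-11 cells (SYKi-naive) added at 500 per well, and plates incubated 72 hr at 37 C. CellTiter-Glo was added and luminescence measured after 10 min.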
Potency means the concentration at half of the fitted maximal effect.

SMILES | viability (% of control) | Potency
Cc1ccc2nc(NC(=O)CSc3nc4c(c(=O)n3-c3ccc(F)cc3)SCC4)sc2c1 | 63.4% | 
O=C1c2ccccc2C(=O)c2c1ccc(O)c2O |  | 9.44 µM (active)
COC(=O)C1=CO[C@@H](O[C@@H]2O[C@H](COC(=O)/C=C/c3cc(OC)c(O)c(OC)c3)[C@@H](O)[C@H](O)[C@H]2O)[C@@H]2C(CO)=CC[C@H]12 | 77.3% [at 17.3 µM] | 
O=C(O)CCc1ccc(NCc2cccc3c2CCCN3CCOc2ccccc2)cc1F | 81% | 
CN1C2CCC1CC(OC(=O)[C@H](CO)c1ccccc1)C2 (stereo partly drawn) |  | 0.651 µM (active)
CCCC(=O)c1cc(O)c(O)cc1O | 78.3% [at 91.9 µM] | 
COc1ccccc1NC(=O)OCC1CCN(C(=O)OC(C)(C)C)CC1 | 61.5% | 
OC[C@H]1O[C@@H](O[C@H]2[C@H](OCCc3ccccc3)O[C@H](CO)[C@@H](O)[C@@H]2O)[C@H](O)[C@@H](O)[C@@H]1O | 103% [at 17.3 µM] | 
CC1CCC2(O1)C(C)(C)CC(O[C@@H]1O[C@H](CO[C@@H]3OC[C@](O)(CO)[C@H]3O)[C@@H](O)[C@H](O)[C@H]1O)CC2(C)O (stereo partly drawn) | 88% [at 17.3 µM] | 
CC(CC12CCCN1C(=O)C1CCCN1C2=O)OC(N)=O (stereo not drawn) | 77.8% | 
Oc1ccc(CNc2ccccc2F)c2cccnc12 |  | 2.91 µM (active)
O=C(O)c1cc(O[C@@H]2O[C@H](CO[C@@H]3OC[C@@H](O)[C@H](O)[C@H]3O)[C@@H](O)[C@H](O)[C@H]2O)c2ccccc2c1O | 90.4% [at 17.3 µM] | 
CC(=O)O[C@H]1[C@@]2(O)C[C@H](C)[C@H](OC(=O)c3ccccc3)[C@@H]2[C@@H](OC(=O)CO)[C@]2(OC(C)=O)C[C@H]3C(=O)C(C)(C)C[C@@H]3[C@@]1(C)[C@H]2OC(C)=O | 78.5% [at 17.3 µM] | 
